In ChEMBL document CHEMBL3988442, “University of Dundee, Small-Polar-MMV Screening Library” (2021):

target: AMP-activated protein kinase, AMPK (Homo sapiens) (UniProt P54646+O43741+P54619+Q9UGJ0+Q9Y478+Q13131+Q9UGI9); assay: AMP-dependent Kinase enzyme assay. An in vitro enzyme assay that detects ADP turnover that is directly proportional to AMPK activity. This uses naive AMPK that is activated during the assay with MK-8722; assay type: functional; set-up: scale not given: direction of the effect not stated beside the values; conditions: 30 µM

SMILES | Percent Effect
Cc1nc(CN2CCC(c3cc(N4CCCC4)ncn3)CC2)cs1 | 2.88%
Cc1nc(NC(=O)c2c3c(nn2C2CCS(=O)(=O)C2)CCC3)sc1C (centres undefined) | -4%
COc1ccc(Cl)cc1-n1nc(C2CCCC2)nc1Cn1cnnn1 | -6.62%
O=S(=O)(NC1CCCOC1)c1ccc(C(F)(F)F)nc1 (centres undefined) | 7.35%
Cc1nnc(NC(=O)NCCN(C(=O)OC(C)(C)C)C2CC2)s1 | -6.8%
COCCN(C)C[C@@H]1CN(c2nc(C)cc(C)n2)C[C@@H]1CO | 2.16%
COc1ccc(C(C)NCCC(N)=O)cc1F (centres undefined) | -6.1%
CC(=O)N1CCC(C(=O)N2CCC2c2nc(-c3ccc(C)s3)no2)CC1 (centres undefined) | 7.15%
O=C(Cn1[nH]c2ccccc2c1=O)N1CCCC(CC2CC2)(C(=O)O)C1 (centres undefined) | -3.39%
O=C(CCc1nnc(-c2ccsc2)o1)NCC1CCN(C2CC2)C1 (centres undefined) | 4.06%
CCC(C(=O)NCCc1coc(-c2ccc(C)cc2)n1)N(C)C (centres undefined) | 6.54%
COC(=O)c1ccc(Cn2cccc(C(F)(F)F)c2=O)s1 | 3.31%
CCOC(=O)CC1(Nc2nc(C)nc3c2cnn3C)CCCCC1 | 14.9%
CN(CCc1noc(C2CC2)n1)C(=O)C1(N2CCCC2)CCCC1 | -3.61%
Cn1ccc(N2CCCC(NC(=O)c3ccc(Cl)o3)C2=O)n1 (centres undefined) | 3.82%
Cc1ncc2c(n1)CN(Cc1nc(-c3ccsc3)oc1C)CC2 | -40.6%
Cc1noc(C)c1S(=O)(=O)N1CCC(n2cccn2)CC1 | -5.45%
Cn1cc(NC(=O)N2CCCC2c2ccccn2)ccc1=O (centres undefined) | 40.9%
CN(Cc1nncn1C)C(=O)c1cc(COc2ccccc2F)[nH]n1 | -9.05%
CC(=O)c1sc(C(NC(=O)c2ccccc2)C2CC2)nc1C (centres undefined) | -2.1%

SMILES | Percent Effect
N[C@H]1CN(C(=O)c2ccc3[nH]c(=O)c(=O)[nH]c3c2)C[C@@H]1c1ccccc1 | 3.24%
O=C(NCc1ccon1)Nc1cc(F)ccc1N1CCCCC1 | 5.82%
CCC(C)(CC(=O)OC)NCc1c(C)noc1C (centres undefined) | 4.75%
O=c1cc(N2CCCCC2)cnn1Cc1noc(C2CCCO2)n1 (centres undefined) | 4.71%
CN(CCc1ccncc1)CCc1nccs1 | 1.48%
COc1ccc2cc(C(=O)NCCNc3ccc(C)nn3)[nH]c2c1 | 8.22%
CCCN(CCC)C(=O)CN1CCCC1C(=O)N(C)C (centres undefined) | -3.78%
COc1ccc(Cl)cc1C(C(=O)O)N1CCSCC1 (centres undefined) | 3.31%
CN1CC(C(=O)NCCc2ccc3c(c2)OCCO3)CC1=O (centres undefined) | 2.3%
CC(C)(N)C(=O)N1CCCC(C(=O)c2ccc(C(C)(C)C)cc2)C1 (centres undefined) | 17.9%
CCc1nsc(N2CCCN(CC(=O)N(C)C3CC3)CC2)n1 | 7.28%
CCc1ccc2nc(-c3cnn(C)c3)cc(C(=O)N3CCOCC3)c2c1 | 8.54%
CS(=O)(=O)N1CCC(CNc2cc(Cl)ccc2C#N)CC1 | 7.86%
Cc1cc(N2CCCC(N(C)C)C2)n2nc(C)cc2n1 (centres undefined) | -1.24%
CC(C)CN(CC(F)(F)F)S(=O)(=O)c1cc(C(N)=O)n(C)c1 | -3.17%
CCC(C(=O)NC1(CN2CCOCC2)CCCC1)n1cccn1 (centres undefined) | 5.49%
Cc1noc(CN(C)c2ccccc2)n1 | 5.44%
CC(C)N1CCCC(CNC(=O)CN(C)S(=O)(=O)c2ccccc2)C1 (centres undefined) | -1.71%
CCC(=O)Nc1cccc(OCC(=O)N[C@@H]2C[C@H]3CC[C@@H]2C3)c1 | 3.88%
